About 83,000 compounds went through this panel and 20% of them were active in at least one assay; those are over-represented in the sample as a whole.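 A percent growth of 40 corresponds to 60% growth inhibition; 0 means no net growth; -100 means all cells died. Active threshold: below 10.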 Unmarked numbers belong to inactive results. The source made the active and inactive calls.

For the assay, the system named is MDA-MB-468 breast. Briefly: NCI-60 one-dose screen, 48 h (100 = growth as untreated, 0 = no growth, -100 = all killed). As to conditions: 10 µM unless noted.
In the case of `CC(=O)Nc1cccc(NC(C)=O)n1`, the growth is 99.3%.
Next, `CC[C@@]1(O)C(=O)OCc2c1cc1n(c2=O)Cc2cc3c(CN(C)C)c(O)ccc3nc2-1`: -58.2% (active); `O=C(NC(Cc1cn(Cc2ccccc2)cn1)C(=O)O)OCC1c2ccccc2-c2ccccc21` (stereo unspecified): 107%.
Next, `CCCCCc1cc[n+](CC(=O)c2ccc(Cl)cc2)cc1`: 65.9%; `Cn1cnc([N+](=O)[O-])c1S(=O)(=O)Oc1ccc(Cl)cc1`: 29.8%; `COC(=O)c1cc(Br)ccc1O`: 93%.
Turning to `CC(=O)N(N=Nc1ccccc1)c1cccc2ccccc12`, the growth is 84.7%.
The same measure for `Cc1c(O)c(=O)ccn1-c1nc2ccccc2s1`: 103%; for `COC(=O)[C@H](C)NC(=O)[C@@H]1CCCN1C(=O)CNC(=O)[C@H](C)N`: 98.7%.
Take `CCOP(=O)(OCC)c1nc(-c2ccccc2)oc1NCc1cccnc1`: the growth was 114%.
The same measure for `CN(C)CCOc1ccc(/C(=C(/CCCl)c2ccccc2)c2ccccc2)cc1`: -57.1% (active); for `CCOC(=O)c1cc2c(n1Cc1cc(OC)cc(OC)c1Br)-c1nc(NC(C)=O)sc1CCC2`: 77.7%.
Next, `COc1ccc(C2=Nc3c(N)nc(N)nc3NC(c3cccc(Nc4ccnc5cc(C(F)(F)F)ccc45)c3)C2)cc1` (stereo unspecified): 46.1%; `C[C@@H](O)[C@H]1C(=O)N2C(C(=O)O)=C(SCCN=CN)C[C@H]12`: -48.1% (active).
Next, `CCC1NC(=O)c2cc(S(N)(=O)=O)c(Cl)cc2N1` (stereo unspecified): 107%.
As to `CCCCCC(C)(CC(=O)O)CC(=O)O`, the growth is 95.3%.

(Values after PubChem BioAssay (NCI).)
